Laboratory results: PubChem BioAssay (NCI)
The panel holds about 83,000 compounds, 20% with a hit somewhere; the sample as a whole holds those more often.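 Testing used 96-well plates and a 48-hour single-concentration exposure. Example: -40 means 40% of the starting cells died.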 Unmarked numbers belong to inactive results. Activity calls are given as the source filed them. How the source made its calls: active means growth percent below 10; inactive means the rest.

Key:
Experiment in all cases: NCI-60 one-dose screen, 48 h (100 = growth as untreated, 0 = no growth, -100 = all killed)
SK-MEL-2 melanoma = settings: 10 µM unless noted
EKVX NSCLC = settings: 10 µM
SN12C renal = settings: 10 µM unless noted
UO-31 renal = settings: 10 µM unless noted
TK-10 renal = settings: 10 µM unless noted
CAKI-1 renal = settings: 10 µM unless noted
A498 renal = settings: 10 µM unless noted
CCRF-CEM leukemia = settings: 10 µM
MOLT-4 leukemia = settings: 10 µM unless noted
SR leukemia = settings: 10 µM unless noted
RPMI-8226 leukemia = settings: 10 µM unless noted
OVCAR-8 ovarian = settings: 10 µM unless noted
OVCAR-5 ovarian = settings: 10 µM unless noted
OVCAR-4 ovarian = settings: 10 µM unless noted
SK-OV-3 ovarian = settings: 10 µM unless noted
IGROV1 ovarian = settings: 10 µM unless noted
OVCAR-3 ovarian = settings: 10 µM unless noted
HS 578T breast = settings: 10 µM unless noted
NCI/ADR-RES ovarian = settings: 10 µM unless noted
ACHN renal = settings: 10 µM unless noted

| SMILES | growth (SK-MEL-2 melanoma) | growth (EKVX NSCLC) [%] | growth (SN12C renal) [%] | growth (UO-31 renal) [%] | growth (TK-10 renal) [%] | growth (CAKI-1 renal) | growth (A498 renal) | growth (CCRF-CEM leukemia) | growth (MOLT-4 leukemia) | growth (SR leukemia) | growth (RPMI-8226 leukemia) | growth (OVCAR-8 ovarian) [%] | growth (OVCAR-5 ovarian) [%] | growth (OVCAR-4 ovarian) [%] | growth (SK-OV-3 ovarian) | growth (IGROV1 ovarian) | growth (OVCAR-3 ovarian) [%] | growth (HS 578T breast) [%] | growth (NCI/ADR-RES ovarian) [%] | growth (ACHN renal) [%] |
| --- | --- | --- | --- | --- | --- | --- | --- | --- | --- | --- | --- | --- | --- | --- | --- | --- | --- | --- | --- | --- |
| COC(=O)c1ccc2[nH]c(O)c(C(=Nc3ccc(N(C)C(=O)CN4CCN(C)CC4)cc3)c3ccc(OC)cc3)c2c1 | 16.9% | 45.7 | 17 | 14.3 | 27.6 | 5.5% (active) | -16.6% (active) | 6.43% (active) | 2.57% (active) | -14.8% (active) | 7.14% (active) | 25.6 | 38.4 | 38.7 | 2.38% (active) | 6.44% (active) | 30.4 | 11.9 | 101 |  |
| CC(C)OC(=O)Nn1cnc2ccccc21 | 106% | 106 | 113 | 93.1 | 87.6 | 92.2% | 119% | 81% | 75.2% | -48% (active) | 98.6% | 111 | 96.7 | 126 | 114% | 23.8% | 111 | 114 | 110 |  |
| CC1=C(C)C[C@]2(C(=O)O[C@H]3CCCC[C@@H]32)[S@](=O)C1 | 86.3% | 109 | 102 | 91.2 | 89.7 |  |  | 105% | 105% | 92.3% | 111% | 105 | 114 | 106 | 110% | 113% | 107 | 107 | 104 | 120 |
| COc1ccc(C2CC(=O)c3c(O)cc(OC4OC(COC5OC(C)C(O)C(O)C5O)C(O)C(O)C4O)cc3O2)cc1O (stereo not given) | -1.88% (active) | 100 | 108 | 95.3 | 110 | 105% | 132% | 106% | 113% | 130% | 123% | 94.8 | 96.7 | 103 | 118% | 37.7% | 131 | 106 | 109 |  |
| O=C(Oc1ccccc1)c1ccccc1Cl | 123% | 99.6 | 107 | 96.7 | 111 |  |  | -11.9% (active) | 110% | 104% | 62.9% | 104 | 90.7 | 108 | 101% | 109% | 97.3 |  | 104 | 102 |
| COc1ccc(-c2nc(N)n(C(=S)Nc3ccccc3)n2)cc1 | 101% | 96.3 | 100 | 74.2 | 113 |  |  | 98.7% | 98.5% | 90.8% | 99% | 97.8 | 111 | 109 | 94.7% | 99.4% | 103 | 87.2 | 102 | 97.9 |
| Oc1ccc(N=Nc2ccc(N=Nc3ccccc3)cc2)cc1 | 47.3% | 39.8 | 57.1 | 15.8 | 48.5 |  |  | 6.69% (active) | 4.57% (active) | 43.1% | 24.8% | 23.1 | 79.3 | 76 | 42.6% | 53.6% | 18.3 | 91.8 | 43.4 | 30.8 |
| CC(C)CSc1nc(-c2ccc(F)cc2)c(C#N)c(N2CCCCC2)n1 | 85.5% | 93.4 | 105 | 95.3 | 91.4 |  |  | 94.4% | 95.3% | 84.3% | 102% | 94 | 90.5 | 97.1 | 99.6% | 104% | 93 | 99.4 | 88.7 | 98.8 |
| NC(N)=N/N=C/c1cccc(Br)c1 | 103% | 103 | 101 | 79.5 | 100 |  |  | 101% | 91.2% | 104% | 95.3% | 110 | 104 | 91.6 | 91.4% | 86.4% | 99.8 |  | 103 | 108 |
| CCCCCCNC(=O)Oc1ccc(/C(=C(/C)Cc2ccc(OC)cc2)c2ccc(OCCN3CCCCC3)cc2)cc1 | 101% | 81.9 | 80.1 | 58.5 | 89.8 |  |  | 72% | 69.3% | -0.659% (active) | 76.5% | 81.2 | 90.5 | 81 | 88.8% | 95.1% | 93.9 | 80 | 86.3 | 99.5 |
| CCCNC(=O)Oc1ccc(/C(=C(/C)Cc2ccc(OC)cc2)c2ccc(OCCN3CCCCC3)cc2)cc1 | 99.5% | 76.6 | 84.9 | 60.8 | 81.1 |  |  | 70.8% | 70.9% |  |  | 91.1 | 94.9 | 87.3 | 90.2% | 98.4% | 88.6 | 71.7 | 84.4 | 102 |
| CC(=N\N=C(N)N)/C(=N/N=C(N)N)c1ccccc1 | 84.6% | 68.6 | 107 | 82.9 | 91.1 |  |  | 32.2% | 48.9% | 89.3% | 91.7% | 83.1 | 96.1 | 79.2 | 102% | 91.4% | 97.9 |  | 90.2 | 106 |
| Nc1ccc(N=Nc2ccccc2)c2cc(S(=O)(=O)O)ccc12 | 91.1% | 105 | 108 | 86.7 | 92.9 |  |  | 99.9% | 106% | 95.8% | 103% | 96.5 | 107 | 107 | 97.8% | 108% | 108 | 104 | 101 | 104 |
| CC(=O)CCS(=O)c1ccccc1 (stereo not given) | 97.1% | 106 | 98.6 | 85.8 | 89 |  |  | 101% | 98.3% | 85.1% | 104% | 104 | 108 | 106 | 110% | 105% | 101 | 98.4 | 99.1 | 112 |
| COc1ccc(-c2nc(SCC(C)C)nc(Nc3ccc(C(=O)O)cc3)c2C#N)cc1 | 57.9% | 90.7 | 102 | 92.9 | 88.5 |  |  | 89.2% |  | 82.5% | 60.8% | 97.1 | 104 | 87.1 | 113% | 109% | 86.6 | 99.1 | 94.6 | 89.5 |
| CCCCN(CCCC)CCCNc1c2c(nc3ccc(Cl)cc13)CCCC2 | 101% | 95.5 | 93.2 | 72.7 | 86.3 |  |  | 98.1% | 94.9% | 75.8% | 102% | 102 | 84 | 84.7 | 105% | 79.5% | 88.9 | 104 | 94.4 | 102 |
